In PubChem BioAssay (NCI):
This is part of a sample that, as a whole, favours compounds with a hit. Of some 83,000 tested, about 20% had one in any assay.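 The test compound was applied at a single concentration to cells in 96-well plates for 48 hours, and percent growth was recorded.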 Active and inactive are the calls of the source. How the source made its calls: active means growth percent below 10; inactive means the rest.

Legend:
Experiment in all cases: NCI-60 one-dose screen, 48 h (100 = growth as untreated, 0 = no growth, -100 = all killed)
Details in all cases: 10 µM unless noted
[1] = tested on: SR leukemia
[2] = tested on: RPMI-8226 leukemia
[3] = tested on: OVCAR-8 ovarian
[4] = tested on: OVCAR-5 ovarian
[5] = tested on: OVCAR-4 ovarian
[6] = tested on: SK-OV-3 ovarian
[7] = tested on: IGROV1 ovarian
[8] = tested on: OVCAR-3 ovarian
[9] = tested on: HS 578T breast
[10] = tested on: NCI/ADR-RES ovarian
[11] = tested on: T-47D breast
[12] = tested on: MDA-MB-435 melanoma
[13] = tested on: SW-620 colon
[14] = tested on: MCF7 breast
[15] = tested on: HCT-116 colon
[16] = tested on: HCC-2998 colon
[17] = tested on: KM12 colon
[18] = tested on: BT-549 breast

Measured: growth

CN1/C(=C/C=C/c2n(Cc3ccc4ccccc4c3)c(Cl)c(Cl)[n+]2Cc2ccc3ccccc3c2)Oc2ccccc21
active: [2] -53.1% | [3] -86.1% | [4] -83.1% | [5] -70.7% | [6] -57.2% | [7] -80.4% | [8] -83.8% | [9] -44.4% | [11] -50.2% | [12] -81.8% | [13] -79.9% | [14] -72.8% | [15] -82.2% | [16] -87.6% | [17] -80.9%
inactive: [1] 95.3% | [10] 33.4%

COC(=O)c1cc(-c2cc(OC)c(OC)c(OC)c2)[nH]c1N/N=C/c1c(Cl)cccc1Cl
inactive: [2] 18.4% | [4] 22.7% | [6] 28.3% | [18] 128% | [13] 44.9% | [17] 15%
active: [1] -17.6% | [3] 5.44% | [5] 5.08% | [7] -54.8% | [8] 9.29% | [9] -5.55% | [10] 6.82% | [11] 9.55% | [14] 7.14% | [15] 5.15% | [16] -62%

O=C1/C(=C/c2cccc(Br)c2)COc2ccc(O)c(O)c21
active: [2] -12.7% | [3] 3.75% | [4] -31.5% | [5] 0.231% | [7] -44.1% | [8] -78% | [10] 7.25% | [11] -14.3% | [12] -34.7% | [13] -25.1% | [14] 6.49% | [15] -51% | [16] -58.8% | [17] -60.9%
inactive: [1] 13.6% | [6] 62.9% | [9] 13.5%

N#C/C(Sc1nc2sc3c(c2c(=O)n1Cc1ccccc1)CCCC3)=C1/SC=C(c2ccc(Cl)cc2)N1c1ccccc1
inactive: [1] 25.4% | [2] 68.3% | [3] 61.6% | [4] 83.7% | [5] 93.5% | [6] 88.6% | [7] 38.2% | [8] 112% | [9] 75.2% | [10] 83.5% | [11] 91.5% | [18] 101% | [13] 89.9% | [14] 82.5% | [15] 83.5% | [16] 87.2% | [17] 95.8%

COc1ccccc1/C=C/C1=C(C)CCC(c2ccccc2OC)C1C (stereo not drawn)
active: [1] -13.2% | [2] -4.33% | [7] -48.7% | [8] -21.6% | [18] -16.3% | [14] 7.88% | [15] 2.8% | [16] -12.5% | [17] 6.67%
inactive: [3] 19.7% | [4] 28.9% | [5] 42.7% | [6] 33.4% | [9] 11.1% | [10] 18% | [11] 61.9% | [13] 18.2%

COc1ccc(Cn2cc3c(c2)-c2oncc2CC3)cc1
active: [12] -40.8%
inactive: [1] 40.7% | [2] 48.9% | [3] 83.2% | [4] 83.9% | [5] 89.8% | [6] 67.1% | [7] 49.6% | [8] 108% | [9] 70.9% | [10] 33.7% | [11] 51.6% | [18] 64.3% | [13] 27.2% | [14] 35.4% | [15] 29.6% | [17] 52.3%

O=c1n(C2OC(CO)C(O)C2O)ccc2nccn12 (stereo not drawn)
inactive: [1] 88.2% | [2] 114% | [3] 92% | [4] 115% | [5] 117% | [6] 117% | [7] 113% | [8] 107% | [9] 101% | [10] 113% | [11] 118% | [18] 121% | [13] 94.4% | [14] 94.1% | [15] 112% | [16] 110% | [17] 103%

Nc1ccc(N)c2c1C(=O)c1cccc([N+](=O)[O-])c1C2=O
inactive: [2] 42.8% | [3] 41.4% | [4] 70.2% | [5] 60.9% | [6] 27.6% | [7] 18.6% | [8] 58.7% | [9] 37.6% | [10] 49.4% | [11] 38.2% | [18] 21.6% | [12] 67.3% | [13] 51.5% | [14] 16.5% | [15] 19.7% | [17] 42%
active: [1] -9.26%

C#CCOc1cccc(Nc2c(Cl)c(CCl)nc3ccc(Oc4ccccc4)cc23)c1
inactive: [1] 10.4% | [2] 24.5% | [3] 24.8% | [4] 82.7% | [5] 75% | [6] 109% | [7] 43.2% | [8] 31.6% | [9] 74.9% | [10] 60.2% | [11] 82.1% | [12] 15.6% | [13] 20.6% | [14] 12.9% | [15] 27.2% | [16] 104% | [17] 69.7%
